Assay results: PubChem BioAssay (Tox21)
Where “and” joins values, the source holds several entries; their conditions need not be identical. Equal entries are not always repeated. Inconclusive results are not listed. Where a call stands in place of a potency, no number is given. More than one record can exist for a structure, and the calls need not agree. Calls of active or inactive are those of the source. The call rests on the fitted dose curve; in most records, active means well fitted activation curve with a large enough effect in the repeat runs; inconclusive means weak or mixed curves, or effect the other way; inactive means no such curve, though single readings can be large or run the other way.

Experiment: qHTS assay to identify small molecule agonists of the estrogen related receptor signaling pathway with the pleiotropic PPARgamma coactivator (PGC) from Tox21 10K library (AID 1224842); further: nearly all actives have a fitted effect of over 15% in size
Conditions: PGC/ERR reporter cell line, luciferase ONE-Glo, 18 h; series mostly up to 92.4 µM; activation: at the top concentration
From the text: National Center for Advancing Translational Sciences [NCATS] NIH Chemical Genomics Center [NCGC] U.S. Environmental Protection Agency [EPA] National Institutes of Environmental Health Sciences [NIEHS] National Toxicology Program [NTP] Assay overview: Estrogen related receptors (ERRs), the first orphan nuclear receptors discovered, play an important role in the control of cellular energy metabolism. ERRs are required for high-energy production in response to the environmental challenges. The pleiotropic PPARgamma coactivator (PGC) is a major partner of ERR and a key regulator in energy homeostasis. Together they have been implicated in the etiology of metabolic disorders such as Type 2 diabetes and metabolic syndrome. ERR-alpha was also identified as an adverse marker for breast cancer progression; ERR-alpha-positive tumors have a poor prognosis. To screen and to identify environmental compounds that perturb the PGC/ERR signaling pathways could provide valuable information for potential therapeutic or preventive measures in the treatment of metabolic disease. For identifying PGC/ERR agonists, PGC/ERR cell line (provided by NTP) has been used to screen Tox21 10K library.
Assay Protocol Summary: The PGC/ERR cells were dispensed at 2,000 cells/5 ul/well in 1536-well white plates using a Multidrop dispenser. After the assay plates were incubated at a 37 C/5% CO2 incubator for 6 hours, 23 nL of compounds dissolved in DMSO, positive and negative controls or DMSO only was transferred to the assay plate by a pin tool. The plates were incubated at 37 C for 18 hours. 4 ul/well of One-Glo reagent was added into the assay plates using a Flying Reagent Dispenser. After 30-minute incubation at room temperature, the luminescence intensity in the plates was measured using a ViewLux plate reader.
Potency means the concentration at half of the fitted maximal effect.

Row | Compound | activation | Potency
1 | COc1ccc2cc(S(=O)(=O)N[C@H](CC(=O)N[C@H](Cc3ccc(CN4[C@H](C)CCC[C@@H]4C)cc3)C(=O)N(C)C(C)C)c3ccc4c(c3)OCO4)ccc2c1 | -39.2% (inactive) | 
2 | O=S1(=O)OC(c2ccc(O)cc2)(c2ccc(O)cc2)c2ccccc21 |  | inactive
3 | CCCCCCCCCCCCCCCC[N+](C)(C)Cc1ccccc1 |  | inactive
4 | Cc1ncc([N+](=O)[O-])n1CCO |  | inactive
5 | NS(=O)(=O)c1cc2c(cc1Cl)NCNS2(=O)=O |  | inactive
6 | CC(C)C(=O)Nc1ccc([N+](=O)[O-])c(C(F)(F)F)c1 |  | inactive
7 | CC(C)NCC(O)c1ccc(O)c(O)c1 (stereo not given) |  | 5.4 nM (active) and 8.6 nM (active) and inactive
8 | CN(C)C(=S)SC(=S)N(C)C |  | inactive
9 | CCOc1ccc(NC(C)=O)cc1 |  | inactive
10 | Cc1ncc([N+](=O)[O-])n1C |  | inactive
11 | CS(=O)(=O)OCCCCOS(C)(=O)=O |  | inactive
12 | COc1ccc2c(c1)c(CC(=O)O)c(C)n2C(=O)c1ccc(Cl)cc1 |  | inactive
13 | Nc1c(N=Nc2ccc(-c3ccc(N=Nc4cc(S(=O)(=O)O)c5ccccc5c4N)cc3)cc2)cc(S(=O)(=O)O)c2ccccc12 | -20.4% (inactive) | 
14 | CN1CCc2cccc3c2[C@H]1Cc1ccc(O)c(O)c1-3 |  | inactive
15 | CN(C)CCOC(C)(c1ccccc1)c1ccccn1 (stereo not given) |  | inactive
16 | O=c1[nH]cnc2c1ncn2[C@H]1CC[C@@H](CO)O1 |  | inactive
17 | CN(C)C(=O)Nc1ccc(Cl)c(Cl)c1 |  | inactive
18 | C1CCC(C(CC2CCCCN2)C2CCCCC2)CC1 (stereo not given) | -22.5% [at 42.5 µM] (inactive) | 
19 | CCCCC1(COC(=O)CCC(=O)O)C(=O)N(c2ccccc2)N(c2ccccc2)C1=O |  | inactive
20 | COc1ccc(C(Cl)=C(c2ccc(OC)cc2)c2ccc(OC)cc2)cc1 |  | inactive
21 | CCN(CC)C(=O)c1cccc(C)c1 |  | inactive
22 | CCCCNC(=O)NS(=O)(=O)c1ccc(C)cc1 |  | inactive
23 | Cc1cccc(C)c1 |  | inactive
24 | C1=CC2C3C=CC(C3)C2C1 (stereo not given) | -0.565% (inactive) | 
25 | Nc1c2c(nc3ccccc13)CCCC2 |  | inactive
26 | CC1(C)O[C@@H]2C[C@H]3[C@@H]4CCC5=CC(=O)C=C[C@]5(C)[C@@]4(F)[C@@H](O)C[C@]3(C)[C@]2(C(=O)CO)O1 |  | inactive
27 | CCCCCCc1ccc(O)cc1O |  | inactive
28 | Cn1c(=O)c2c(ncn2C)n(C)c1=O |  | inactive
29 | O=C(Nc1ncc([N+](=O)[O-])s1)c1cccs1 |  | 841 nM (active)
30 | CCN(Cc1c(F)cccc1Cl)c1c([N+](=O)[O-])cc(C(F)(F)F)cc1[N+](=O)[O-] | -12.9% (inactive) | 
